LMP1 NFkB inh – inhibitors of Epstein-Barr LMP1-induced NF-kappaB reporter. LMP1-induced NF-kappaB luciferase reporter cells, luminescence. inhibition, % at 12.5 µM. 350,000 compounds, 0.69% hits; in the data active = inhibition above about 41%;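 also: 0% = neutral control wells and 100% = reference inhibitor control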
Shn3 3UTR inh – reduces Shn3 3'UTR luciferase signal in osteoblasts; 360,000 compounds, 0.52% hits; inhibition, % at 12.5 µM; Clone20 osteoblast Shn3 3'UTR firefly luciferase, 24 h; AID 588674;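 active = mean inhibition of at least 75% with every replicate also reaching 75%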;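 also: 0% = median of neutral control wells and 100% = pilot-screen positive control compound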
TRPM1 prom inh – inhibitors of MITF-driven TRPM1 promoter in melanoma cells | SK-MEL-5 TRPM1 promoter luciferase, 24 h | inhibition, % at 12.5 µM | 330,000 compounds, 0.83% hits | AID 488899;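 active = mean inhibition across replicates of 60% or more, whatever share of single replicates reaches that level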
EWS-Fli inh – blocks EWS/Fli oncoprotein-driven transcription. A673 NR0B1-luciferase reporter, viability-normalised. inhibition, % at 12.6 µM. 350,000 compounds, 0.67% hits;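 active = mean inhibition of at least 50% after viability correction, with every replicate also passing that limit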;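 also: firefly luciferase signal divided by Alamar Blue viability fluorescence both relative to DMSO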
LGR2 antag – blocks bursicon-induced cAMP signaling via Drosophila LGR2 | HEK293 LGR2, CRE-luciferase, bursicon-stimulated, 4 h | 380,000 compounds, 0.35% hits | inhibition, % at 9.99 µM | AID 720647;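 active = drop in luminescence signal, shown as inhibition above about 50% in the replicate tests, limit read from the data, passing the limit was not always enough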;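 also: agonist challenge used bursicon conditioned medium at about half maximal strength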
PAX8 reporter – lowers PAX8-driven luciferase in RMG-I cells; inhibition, % at 12.6 µM; RMG-I TPO-luciferase reporter, SteadyGlo, 24 h; 360,000 compounds, 1.2% hits;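 active = mean replicate inhibition at least 60% with every replicate also reaching 60%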;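 also: luciferase light reporting Pax8 driven TPO promoter activity; plate controls were median of neutral control wells for no effect and mitoxantrone controls for full effect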
* marks the source's active call; other numbers are inactive results; ? = inconclusive; nt = no result shown; ! = not confirmed by another sample. A selection: hits, their analogues and other compounds. The true share with any hit is near 2.2%.

SMILES	LMP1 NFkB inh	Shn3 3UTR inh	TRPM1 prom inh	EWS-Fli inh	LGR2 antag	PAX8 reporter
C[C@H]1CN([C@@H](C)CO)C(=O)Cc2cc(NC(=O)Cc3ccccc3)ccc2O[C@@H]1CN(C)C(=O)Nc1ccc(F)cc1	nt	nt	nt	-7	-6	-7
CN(/N=C/c1ccc(O)cc1O)c1nc(-c2ccccc2)cc(-c2ccccc2)n1	1	3	7	16	3	158*
COc1ccc(-c2cn3cc(C)ccc3n2)cc1F	33	-1	13	-9	90*	8
Cc1cc(C(=O)Nc2ccc3ccccc3c2)oc1C	-37	-65	-66	-139	-74	-141
C[C@@H]1CN([C@@H](C)CO)C(=O)Cc2cc(NS(=O)(=O)c3ccc(F)cc3)ccc2O[C@@H]1CN(C)S(=O)(=O)c1cn(C)cn1	nt	nt	nt	1	17	-9
CC(C)C#Cc1ccc2c(c1)O[C@H](CN(C)C(=O)C1CCC1)[C@@H](C)CN([C@H](C)CO)S2(=O)=O	nt	nt	nt	4	9	nt
C[C@@H]1CN([C@@H](C)CO)S(=O)(=O)c2ccc(-c3ccccc3)cc2O[C@H]1CN(C)Cc1cccnc1	nt	nt	nt	67*	0	?
CO[C@H]1CN(C)C(=O)c2ccc(NS(=O)(=O)c3cn(C)cn3)cc2OC[C@H](C)N(CCC(F)(F)F)C[C@H]1C	nt	nt	nt	0	9	-20
O=C1C=C(Nc2cccnc2)c2ccccc2C1=O	-36	11	101*	-1	7	29
O=C(Nc1nc(-c2ccccc2)cs1)c1ccccc1NS(=O)(=O)c1ccc(F)cc1	?	49	69*	nt	?	86*
CCCNC(=O)N1CC2(CCN(C(=O)c3cnccn3)CC2)c2c([nH]c3cc(OC)ccc23)[C@H]1CO	nt	nt	nt	-7	11	nt
CCNC(=O)C[C@@H]1CC[C@H](NC(=O)C2CCOCC2)[C@@H](CO)O1	nt	nt	nt	0	1	-9
O=C1/C(=N\S(=O)(=O)c2cccs2)C([n+]2cccc(Cc3ccccc3)c2)=C([O-])c2ccccc21	2	nt	91*	nt	nt	nt
Cc1nc(CN(C)c2ncnc3ccc(-c4ccc5c(c4)OCO5)cc23)cs1	nt	52	nt	37	24	66*
CCOc1ccc(NC2=CC(=O)CCC2)cc1	-1	-11	-9	-10	-9	11
CCc1ccc(NC(=O)c2cnn3c(C(F)F)cc(C)nc23)cc1	2	0	11	0	2	7
O=C(NOCc1ccccc1)c1ccccc1	6	-62	-32	-8	25	-43
CC1(C)C(C=C(Cl)Cl)C1C(=O)Nc1ccc([N+](=O)[O-])cc1 (configuration not stated)	nt	nt	nt	4	29	99*
O=C1C=C(Nc2ccc(F)cc2)c2ccccc2C1=O	-8	8	97*	-52	-42	-82
Cc1c(C(=O)Nc2nc(-c3ccccn3)cs2)oc2ccccc12	41*	17	-6	nt	nt	nt
COc1cc(/C=C2\COC/C(=C\c3ccc(O)c(OC)c3)C2=O)ccc1O	24	nt	79*	77*	nt	53
C[C@@H]1CCCCO[C@H](CN(C)Cc2ccc(C(F)(F)F)cc2)[C@@H](C)CN([C@H](C)CO)C(=O)c2cc(NC(=O)Nc3ccccc3)ccc2O1	nt	nt	nt	8	8	20
CCS(=O)(=O)N1CC2(C1)[C@@H](c1ccccc1)[C@@H](CO)N2C(=O)C1CCC1	nt	nt	nt	-14	-1	nt
Cc1noc2ncnc(Sc3ccc(Br)cc3)c12	8	44	-17	8	76*	0
Cc1coc2c1C(=O)C(=O)c1c-2ccc2c(C)cccc12	79*	-65	nt	nt	nt	nt
SMILES	LMP1 NFkB inh	Shn3 3UTR inh	TRPM1 prom inh	EWS-Fli inh	LGR2 antag	PAX8 reporter
CCCCCOc1ccc(NC(=O)C(=O)NCCCn2ccnc2)cc1	5	59	9	nt	nt	77*
O=C(N/N=C/c1cc([N+](=O)[O-])ccc1N1CCNCC1)c1ccc([N+](=O)[O-])cc1	2	5	84*	nt	nt	nt
COc1cc(C(c2sc3nc(C)nn3c2O)N2CCc3ccccc3C2)cc(OC)c1OC (configuration not stated)	86*	11	-11	8	-4	13
O=C(C[C@@H]1CC[C@@H](NC(=O)c2cccc(F)c2)[C@@H](CO)O1)NCc1ccc(Oc2ccccc2)cc1	nt	nt	nt	13	-13	38
Cc1ccc(NC(=O)Cc2nnc(SCC(=O)NC3CCCC3)n2C)cc1	-3	-9	-1	-1	4	-4
CO[C@H]1CN(C)C(=O)c2ccc(NC(=O)C3CCCC3)cc2OC[C@H](C)N(C(C)=O)C[C@H]1C	nt	nt	nt	1	13	5
C[C@H](CO)N1C[C@H](C)[C@@H](CN(C)C(=O)c2ccccc2)Oc2ncc(C3=CCCCC3)cc2C1=O	nt	nt	nt	10	-6	nt
COc1ccc(-[n+]2c(C)cc(/C=C3\Sc4ccccc4N3C)cc2C)cc1	-7	88*	101*	37	-1	80*
Cc1cccc(S(=O)(=O)N2[C@@H]3CNC[C@H]2C3c2ccc(-c3ccccc3C)cc2)c1 (some centres not stated)	nt	nt	nt	59*!	-7	11
CN(C)CC#Cc1cccc(-c2nc(C(=O)NCCCN3CCOCC3)cc3c2[C@H](CCO)N(S(=O)C(C)(C)C)C3)c1 (some centres not stated)	nt	nt	nt	0	nt	2
CN(C)C(=O)C[C@H]1C=C[C@H](NC(=O)C2CCOCC2)[C@@H](CO)O1	nt	nt	nt	12	-2	nt
CCOC(=O)C1=C(O)/C(=C/c2ccc(CNC(=O)C(=O)Nc3ccc(C)cc3)o2)N=C1C	77*	9	11	nt	-32	nt
CC[C@@H](C(=O)[C@@H](C)[C@@H](O)[C@H](C)CCc1ccc(C)c(O)c1C(=O)O)[C@H]1O[C@](CC)([C@H]2CC[C@](O)(CC)[C@H](C)O2)C[C@@H]1C	-7	92*	40	26	70*	104*
CCCNC(=O)N1CCC2(CC1)CN(C(C)=O)[C@H](CO)c1c2c2ccc(OC)cc2n1C	nt	nt	nt	19	-6	nt
Cc1cc(C)c[n+](C2=C([O-])c3ccccc3C(=O)/C2=N\S(=O)(=O)c2cccs2)c1	6	-4	105*	9	4	-6
Cc1ccoc1C(=O)Nc1ccc2ccccc2c1	6	15	-3	51*	60*	4
CCC(=O)Oc1ccc2oc(=O)cc(C)c2c1	6	-19	-10	nt	-27	-29
